Reference: PubChem BioAssay AID463173 (ICCB-Longwood Screening Facility, Harvard Medical School, 2010)
Hit rate of the full screen: of about 52,000 compounds, about 4,300 (8.3%) were called active. Rule as the data show it: active = survival mostly below about 52% (no sharp cut-off); inactive = mostly above about 56%. The list comes from a sample in which actives are over-represented; it also holds similar structures and randomly drawn compounds.

Test system: DeltatarO mutant
Assay: S. aureus survival, RN4220 and DeltatarO strains – OD600, teichoic acid synthesis inhibitors, primary screen (AID 463173)
Conditions: S. aureus RN4220 wild type/DeltatarO growth, OD600, 18 h, active compounds read low, screened at 18.75 µg/mL (by protocol)

| Compound | survival |
| --- | --- |
| Cc1ccc(N2CCN(c3nc4ccccc4c4nnc(C)n34)CC2)c(C)c1 | 101% (inactive) |
| Cc1ccc2oc(-c3ccc(C)c(NC(=O)C(C)(C)Oc4ccc(Cl)cc4)c3)nc2c1 | 13% (active) |
| CCc1ccc(-n2nnc(-c3nsc(NC(=O)c4ccccc4Cl)n3)c2C)cc1 | 15% (active) |
| O=C(Nc1c(C(=O)N2CCN(c3ccccc3)CC2)oc2ccccc12)c1ccco1 | 37% (active) |
| COc1cc(-c2nc3cccc(C)n3c2Nc2ccc3c(c2)OCCO3)ccc1O | 76% (inactive) |
| Cc1cc(=O)[nH]c(SC(C)C(=O)Nc2ccccc2)n1 (stereo not drawn) | 90% (inactive) |
| CC1(C)CC(=O)c2cc(C(=O)NC(C)(C)C)c(=O)n(-c3ccccc3)c2C1 | 39% (active) |
| Cc1ccc(-c2nc3ccccn3c2Nc2ccc3c(c2)OCCO3)o1 | 45% (inactive) |
| Cc1ccc(-c2cc(C(F)(F)F)n3nc(C(=O)Nc4sc5c(c4C#N)CCC(C)C5)cc3n2)cc1 (stereo not drawn) | 95% (inactive) |
| COc1ccc(CCNC(=O)c2ccc3c(c2)nc2n3CCCCC2)cc1OC | 75% (inactive) |
| COc1ccc(CC(=O)N2CC(=O)Nc3ccc(Br)cc3C2c2ccc(F)cc2)cc1 (stereo not drawn) | 30% (active) |
| Cc1cc(C(=O)O)c(CN2CCCC2)o1 | 74% (active) |
| N#Cc1ccccc1CSc1nnc(-c2ccccc2)o1 | 61% (inactive) |
| Cc1ccc(-c2nc(S(=O)(=O)c3ccc(C)cc3)c(N3CCCCCC3)o2)cc1 | 70% (inactive) |
| Cc1ccc(-c2nc(S(=O)(=O)c3ccc(C)cc3)c(SCC(=O)Nc3ccc(F)cc3)o2)cc1 | 58% (inactive) |
| Cn1c(=O)c2c(-c3ccccc3)n3c(c2n(C)c1=O)C(c1cc(Cl)ccc1O)Nc1ccccc1-3 (stereo not drawn) | 1% (active) |
| COc1ccc(OCc2nnc(SCC(=O)N(C3CCCCC3)C3CCCCC3)o2)cc1 | 72% (inactive) |
| CCn1c(=O)cc(OCC(=O)N(C)c2ccc(OC)cc2)c2ccccc21 | 72% (inactive) |
| CC(CNc1nc2ccccc2c2nc(-c3ccccc3)nn12)c1ccccc1 (stereo not drawn) | 121% (inactive) |
| COc1cccc(NC(=O)Cn2c(=O)oc3cc(S(=O)(=O)N4CCCCC4)ccc32)c1 | 112% (inactive) |

| Compound | survival |
| --- | --- |
| Oc1c(C(c2cccc(Cl)c2)N2CCOCC2)sc2nc(-c3ccco3)nn12 (stereo not drawn) | 84% (inactive) |
| CNC(=O)c1c(NC(=O)c2cc(=O)c3ccccc3o2)sc2c1CCC2 | 94% (inactive) |
| CCOCCc1nn2c(=O)cc(COC(=O)c3ccccc3NC(=O)CC(C)C)nc2s1 | 89% (inactive) |
| CC(C)c1ccc(NC(=O)Cn2cc(S(=O)(=O)Cc3cccc(Cl)c3)c3ccccc32)cc1 | 76% (inactive) |
| COc1cccc2c1cc1c(=O)n(CC(=O)N3CCN(c4cc(Cl)ccc4C)CC3)nc(C)n12 | 74% (inactive) |
| CCCCOc1cccc(C(=O)Nc2cccc3ccc(C)nc23)c1 | 75% (inactive) |
| COc1cccc(Cn2c(=O)cc(C)c3c(C)nn(C)c32)c1 | 89% (inactive) |
| Oc1c(C(c2ccccc2F)N2CCN(c3ccccc3F)CC2)sc2nc(-c3ccco3)nn12 (stereo not drawn) | 87% (inactive) |
| COc1ccc(Nc2nc3ccccc3nc2NS(=O)(=O)c2ccc(Cl)cc2)cc1OC | 29% (active) |
| CC1Cc2ccccc2N1C(=O)CSc1nnc(-c2cccc(Cl)c2)o1 (stereo not drawn) | 34% (active) |
| Cc1ccc(-n2ncc(C(=O)NCc3ccccc3)c2C2CCN(C(=O)OC(C)(C)C)CC2)cc1 | 94% (inactive) |
| O=C(c1cccs1)c1cn(CCOc2ccc(Cl)cc2)c2ccccc12 | 156% (inactive) |
| CCCCOc1ccc(S(=O)(=O)NCc2csc(-c3ccc(OC)cc3)n2)cc1 | 88% (inactive) |
| O=C(Nc1nc2ccc(F)cc2s1)c1nc(SCc2ccccc2F)ncc1Cl | 48% (inactive) |
| Cc1ccc(OC(=O)c2cc(-c3ccccc3)nc3ccc(C)cc23)cc1 | 49% (active) |
| CCN1CCN(CCCNC(=O)c2ccc3c(c2)sc2nc(-c4ccc(C)cc4)cn23)CC1 | 26% (active) |
| CCOC(=O)c1noc2ncn(CC(=O)Nc3cc(Cl)ccc3OC)c(=O)c12 | 92% (inactive) |
| COc1cccc(C(=O)Nc2cccc(OCc3cc(=O)n4c5c(sc4n3)CCCC5)c2)c1 | 51% (active) |
| COc1ccc(S(=O)(=O)NCCc2cn3ccsc3n2)cc1 | 86% (inactive) |
| COc1cc(C(=O)Nc2ccccc2-c2nc(-c3ccccc3)no2)cc(OC)c1OC | 66% (inactive) |

| Compound | survival |
| --- | --- |
| Cc1ccc(C)c(NC(=O)C(=O)NCCc2csc3nc(-c4ccccc4C)nn23)c1 | 109% (inactive) |
| O=C1Nc2ccccc2Oc2cc(Oc3cccc(Cl)c3)ccc21 | 46% (inactive) |
| O=C(Cn1c(=O)n(-c2ccccc2)c(=O)c2ccc(C(=O)NCc3ccc4c(c3)OCO4)cc21)Nc1ccc(Br)cc1F | 117% (inactive) |
| Cc1ccc(CN(Cc2ccco2)C(=O)COc2ccc(C)c(C)c2)cc1 | 68% (inactive) |
| Cc1nn(CCC(=O)Nc2cccc(C#N)c2)c(C)c1S(=O)(=O)N1CCC(C)CC1 | 89% (inactive) |
| Cc1cc(C)cc(-n2c(SCC(=O)N3CCCCCC3)nc3c([nH]c4ccccc43)c2=O)c1 | 94% (inactive) |
| Cc1ccc(NC(=O)CCCc2nc(-c3ccco3)no2)cc1Cl | 80% (inactive) |
| Cc1ccc2nc(N3CCN(C(=O)C4COc5ccccc5O4)CC3)sc2c1 (stereo not drawn) | 89% (inactive) |
| O=C(Nc1ccc(Cl)cc1)c1cc(S(=O)(=O)NC2CCCCCC2)ccc1F | 90% (inactive) |
| COc1ccc(C(=O)c2cn(Cc3ccccc3OC)c3cc4c(cc3c2=O)OCO4)cc1 | 95% (inactive) |
| Cc1ccc(NC(=O)C2CCCN2S(=O)(=O)c2cccc3nsnc23)c(C)c1 (stereo not drawn) | 78% (inactive) |
| COc1cccc(-c2nc(SCC(=O)NC3CCCC3)c(-c3ccc(C)cc3)[nH]2)c1 | 107% (inactive) |
| O=C(CSc1nnc(-c2ccccc2)o1)c1cccc([N+](=O)[O-])c1 | 135% (inactive) |
| Fc1ccccc1N1CCN(Cc2nnc(-c3ccc4c(c3)OCO4)o2)CC1 | 85% (inactive) |
| CCOC(=O)C1CCCN(S(=O)(=O)c2ccc(Cl)cc2)C1 (stereo not drawn) | 95% (inactive) |
| CC(=O)c1cccc(NC(=O)c2cc3nc(-c4ccc(Br)cc4)cc(C(F)(F)F)n3n2)c1 | 49% (inactive) |
| CCOc1ccccc1CNC(=O)c1[nH]c2ccccc2c1Sc1ccccc1 | 72% (inactive) |
| CCCc1ccc(S(=O)(=O)N2CCC(c3nnc(-c4cccc(C)c4)o3)CC2)cc1 | 75% (inactive) |
